Screens deposited in PubChem BioAssay by National Center for Advancing Translational Sciences (NCATS).
HCV inhibitor: HCV inhibition; Huh7.5.1 HCVcc-Cre infection, luciferase reporter, 44 h; Potency, µM (titrated, usually from 41.8 µM), without a hit: at the highest dose activity change, negative = inhibition, usual class: inhibitors; 340,000 compounds, 3.4% hits; note: potency is the fitted concentration of half-maximal effect
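Reporter virus HCVcc-Cre (~0.5 moi) infects cells exposed to compound; seeding density 1,000 cells/well with 4 h settling beforehand. Luminescence, 15 sec read, taken 44 h post-infection following a 15 min RT substrate incubation.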
MARV entry inh: inhibitors of Marburg virus binding or cell entry | Marburg virus pseudotyped entry inhibition, cell reporter | Potency, µM (highest dose often 37.8 µM), for the others: top-dose activity change, negative = inhibition, most hits filed as inhibitors | 300,000 compounds, 1.8% hits | AID 540276; calls by dose curve; tested in HEK293 cells; note: potency is the fitted concentration of half-maximal effect
Lassa entry inh: Lassa virus entry inhibition | Potency, µM (doses to about 37.9 µM), for inactives: top-dose activity change, negative = inhibition, most hits filed as inhibitors | 300,000 compounds, 1.2% hits | Lassa virus pseudotype entry inhibition, cell reporter; calls by dose curve; tested in HEK293 cells; note: potency is the fitted concentration of half-maximal effect; nearly all actives have a fitted effect of over 50% in size
HCMV antiviral: blocks human cytomegalovirus replication; HFF cells, HCMV-luciferase reporter, 72 h; active compounds read low; AID 1259415; 410,000 compounds, 4.5% hits; activity change, negative = inhibition, % at 57.5 µM; in the data active = activity change below about -60%; inconclusive = no clear call, values can overlap the other calls; inactive = above about -39%
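Two compound doses tested in HFFs infected with HCMV-luciferase, MOI 1 PFU/cell, 72 h at 37C. Lysate luminescence read with OneGlo; data normalized against buffer-only and 10uM Salinomycin inhibitor controls.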
Pf growth 96h: P. falciparum growth inhibition at 96 hours; 320,000 compounds, 6.9% hits; P. falciparum luciferase reporter growth, 96 h; Potency, µM (series often up to 28.7 µM), inactives show at the top dose activity change, negative = inhibition, actives largely listed as inhibitors; AID 504834; note: potency is the fitted concentration of half-maximal effect
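P. falciparum expressing integrated firefly luciferase, in erythrocytes at 2% hematocrit, 0.05% parasitemia, incubated with compounds 96 h at 37 C, 5% CO2. Growth inhibition read as loss of luminescence; two-generation exposure targets delayed-death apicoplast inhibitors.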
Pf growth 48h: P. falciparum growth inhibition at 48 hours (one generation). Potency, µM (top dose mostly 28.7 µM), for inactives: at the top dose activity change, negative = inhibition, hits mostly inhibitors. 310,000 compounds, 5.9% hits. P. falciparum luciferase growth in erythrocytes, 48 h. AID 504832; note: potency is the fitted concentration of half-maximal effect
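First compound was added to culture medium, then infected red cells at 0.1% parasitemia and 2% hematocrit (final). After incubation at 37 C under 5% CO2, luciferase detection reagent was dispensed and light output recorded.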
* marks the source's active call; other numbers are inactive results; ? = inconclusive; . = not tested or not shown; [ ] = dose if it differs, or a comment. Only some compounds are listed: those with a hit (about 14% of all), similar ones and a draw of the others. Unless noted, calls come from the whole dose curve; as a rule, active = well fitted inhibition curve with a large enough effect; inconclusive = small, poorly fitted or top-dose-only effect, or another doubt; inactive = no such curve, though single readings can be large or run the other way. % is set by controls: 0 for no effect and ±100 for the full control effect.

SMILES	HCV inhibitor	MARV entry inh	Lassa entry inh	HCMV antiviral	Pf growth 96h	Pf growth 48h
O=C(NCC1CCCO1)c1ccc(Br)c(S(=O)(=O)N2CCOCC2)c1 (stereo not drawn)	7.8%	.	.	-35.2	1.31µM*	?
CSc1cccc(NC(=S)N2CCCN(Cc3ccc(F)cc3)C2)c1	-14.5%	6.31µM*	?	0.0	-1.4%	?
O=C(NNC1=C(C(=O)C(F)(F)F)CCC1)c1ccccc1O	31.7%	-20.6%	-10.0%	54.7	-5.7%	.
Cc1ccccc1-c1cnc(C(O)c2ccc(Cl)cc2)[nH]1 (stereo not drawn)	.	.	.	19.1	.	.
CCCCN(C(=O)CN1C(=O)C2CCCCC2C1=O)c1c(N)n(CCC)c(=O)[nH]c1=O (stereo not drawn)	-3.9%	?	?	6.8	32.1%	-11.3%
CCOC(=O)[C@H]1[C@H]2COc3ccc(Br)cc3[C@@H]2N2C(=O)c3cc(Br)ccc3NC(=O)[C@@]12C	?	.	.	-17.0	8.28µM*	?
COc1ccccc1N(/N=C1\Sc2ccccc2C1=O)C(C)=O	?	.	.	-36.1	-21.5%	-9.5%
Nc1ncnc(Nc2ccccc2)n1	-5.3%	.	.	-8.9	17.2%	-1.9%
COc1ccc(C(c2nnnn2C2CCCC2)N2CCC(C(N)=O)CC2)c(OC)c1 (stereo not drawn)	17.4%	0.0%	6.3%	-11.3	?	?
Cc1ccc(C(=O)N2[C@@H]3CN(C)C(=O)[C@@]2(Cc2ccccc2)[C@H]2C(=O)N(C)C(=O)[C@@H]32)cc1	15.2%	.	.	-2.7	.	.
Cc1cc(NCCCN)nc(-c2ccccc2O)n1	10µM*	-1.0%	?	68.3	.	-7.7%
CS(=O)(=O)N1CCN(c2ccccc2NC(=O)c2ccc([N+](=O)[O-])o2)CC1	11.2µM*	?	?	-82.7*	11.3%	?
COc1cc2c(cc1OC)CN(Cc1cc(=O)oc3cc(C)c(C)cc13)CC2	-9.2%	-2.9%	-2.7%	-27.4	?	?
COc1ccc(N=C2NC(=O)/C(=C\c3ccco3)S2)cc1	17.8%	3.7%[46.1 µM]	?	?	-16.7%	?
Cc1ccccc1NC(=O)c1c(C)oc2ccc(O)c(CN3CCOCC3)c12	.	?	?	-19.8	.	.
Cc1ccc2nc(N(CCCN(C)C)C(=O)c3ccc4c(c3)CCCC4)sc2c1	11.2µM*	?	?	-77.2*	1.85µM*	10.4µM*
CCOC(=O)C1=C(C)N=c2s/c(=C/c3cccc([N+](=O)[O-])c3O)c(=O)n2C1c1cc(OC)c(OC)c(OC)c1 (stereo not drawn)	-3.3%	-34.4%[46.1 µM]	3.9%[46.1 µM]	-29.9	?	1.04µM*
CCN(CC)CC(=O)Nc1sc(C)cc1C(=O)c1ccccc1	8.91µM*	?	-10.8%	0.2	-12.3%	3.29µM*
CCCn1c(C(CO)Nc2nc(-c3cccc(Br)c3)cs2)nc2ccccc21 (stereo not drawn)	?	.	.	-17.9	5.86µM*	?
CSc1ccccc1C(=O)C1CCCN(Cc2ccccn2)C1 (stereo not drawn)	11.4%	-18.7%[46.1 µM]	-12.9%[46.1 µM]	?	7.4%	?
O=C(NCc1cc(C(F)(F)F)ccc1Cl)c1cccc2c1C(=O)c1ccc(N3CCC(N4CCCCC4)CC3)cc1S2(=O)=O	.	.	.	-101.3*	.	.
CN(C(=O)CNC(=O)OCc1ccccc1)c1ccc(Br)cc1C(=O)c1ccccc1Cl	?	5.8µM*	?	?	-79.2%	?
COc1cccc(C(=O)Nc2ccc(S(=O)(=O)N3CCCCC3)cc2)c1OC	?	-3.6%	-16.5%	18.1	5.22µM*	11.7µM*
COC(=O)COc1nsnc1N1CCOCC1	12.0%	-1.3%	1.6%	-17.9	.	5.2%
CCOC(=O)C1(CCOc2ccccc2)CCN(Cc2cccc(OC)c2OC)CC1	28.2µM*	?	?	-3.0	10.4µM*	?
SMILES	HCV inhibitor	MARV entry inh	Lassa entry inh	HCMV antiviral	Pf growth 96h	Pf growth 48h
O=c1c2ccccc2[nH]c(=S)n1-c1cccc(S(=O)(=O)N2CCCC2)c1	-12.3%	0.1%[46.1 µM]	11.6%	-76.7*	?	-22.2%
O=C(CC1CC2CCC1C2)Nc1nc(-c2ccccn2)cs1 (stereo not drawn)	?	-1.0%[46.1 µM]	?	110.1	4.65µM*	2.62µM*
CCc1c(C)sc(NC(=O)OC)c1C(N)=O	18.1%	-4.5%	3.8%	4.2	4.15µM*	40.4%
CCN(CC)S(=O)(=O)c1cccc(-c2nnc(SCCOc3ccc(Cl)cc3)o2)c1	?	?	?	-19.2	10.4µM*	-23.9%
Cc1cc(C)c(C2=NOC3C4CCC(C4)C23)c(C)c1 (stereo not drawn)	9.1%	3.2%	-7.5%	-63.5*	-23.7%	-14.5%
COc1ccc(CNC(=O)CSc2nc(SC)ns2)cc1	9.8%	.	.	31.7	15.9%	-0.7%
O=C(Nc1cc(Br)ccc1O)c1cc(-c2ccccc2)on1	-0.8%	.	.	30.9	?	2.08µM*
O=c1cc(NS(=O)(=O)c2ccccc2)nc(SCc2ccc(Cl)cc2)[nH]1	?	?	9.0%	-15.7	?	?
O=C(Nc1ccc(-c2cn3ccsc3n2)cc1)C1CCCC1	-27.1%	?	6.1%	87.6	13.9%	48.4%
COc1ccc(-c2nnc(SCc3cc(=O)c4cc(C)cc(C)c4[nH]3)n2C)cc1	.	.	-22.7%[46.1 µM]	-65.7*	.	.
CCOC(=O)C1(CCOc2ccccc2)CCN(Cc2cccc(OCCO)c2)CC1	-23.2%	?	-17.3%	61.8	-2.1%	-2.9%
Cc1ccc2c(COC(=O)CNC(=O)c3ccco3)cc(=O)oc2c1C	5.1%	0.9%	25.0%	51.0	.	.
Cc1ccc2c(c1)C1CN(C)CCC1N2C(=O)Cc1cccs1 (stereo not drawn)	5.1%	-19.3%	-18.0%	-14.6	0.928µM*	?
Cc1cccc(-n2c(=O)c3ccccc3n(Cc3ccccc3)c2=O)c1	.	?	-3.9%[46.1 µM]	-8.1	.	.
O=C(c1ccc(Cl)c(S(=O)(=O)N2CCCCCC2)c1)N1CCN(c2ccccn2)CC1	7.08µM*	?	?	-81.2*	?	.
C=CCn1c(=NC(=O)c2ccc(S(=O)(=O)N3CCc4ccccc4C3)cc2)sc2cc(S(N)(=O)=O)ccc21	?	?	?	-65.1*	?	-24.0%
COc1ccc(CNC(=O)C2CCN(c3nnc(-n4cccc4CNc4ccc(C)cc4)s3)CC2)c(OC)c1	.	-7.9%[46.1 µM]	.	-0.3	.	.
Cn1c(Nc2ccccc2)nc2cnc(-c3ccc(S(C)(=O)=O)cc3)cc21	.	.	.	-3.8	.	.
Cc1ccc2nc3c(cc(C#N)c(=O)n3-c3nnc(SCc4ccccc4Cl)s3)c(=O)n2c1	.	24.8%[46.1 µM]	17.4%[46.1 µM]	10.6	.	.
COC(=O)c1ccc(C2C(Oc3ccccc3)C(=O)N2CCc2ccc(OC)c(OC)c2)cc1 (stereo not drawn)	-0.8%	-12.8%	-10.5%	-20.8	-27.7%	-14.3%
C=CCn1c(COc2ccc(OC)cc2)nnc1SC(C)C(=O)NC1CC1 (stereo not drawn)	11.2%	.	.	-21.3	?	-21.2%
Cc1cccc(NC(=O)c2ccc([N+](=O)[O-])o2)n1	?	?	-15.8%	?	10.4µM*	?
O=C(Nc1cc2ccc(O)cc2oc1=O)c1ccccc1	.	.	-22.8%[46.1 µM]	79.2	.	.
O=C(CCN1CCc2ccccc21)c1ccc2c(c1)OCCO2	?	?	-23.0%	21.6	2.08µM*	5.22µM*
Cc1cccnc1NC(=O)c1ccc([N+](=O)[O-])o1	5.0%	5.5%	-22.2%	-76.0*	?	?
